Screens as filed in PubChem.
Shown are actives, neighbours in structure and some others; about 5.2% of the full set was active somewhere.
PLK1 PBD block – inhibitors of human PLK1 polo-box domain binding; Potency, µM, actives largely listed as inhibitors; Plk1 PBD binding of FITC phosphopeptide, fluorescence polarization; P53350; 2.8% of 360,000 active; also: series mostly up to about 57 µM; nearly all actives have a fitted effect of over 65% in size
IDH1 R132H inh – blocks human mutant IDH1 R132H enzyme; O75874; IDH1-R132H enzyme, NADPH consumption, diaphorase/resazurin fluorescence; Potency, µM (titrated, usually from 76.6 µM), hits mostly inhibitors; 0.093% of 390,000 active; AID 602179; also: nearly all actives have a fitted effect of over 65% in size
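IDH1-R132H (0.5 ug/mL) preincubated 30 min with compound, then NADPH (0.016 mM) and alpha-KG (2 mM) added; 80 min at RT, pH 7.5. Remaining NADPH coupled via diaphorase/resazurin to fluorescence (540/590 nm); concentration-response curves normalized to no-enzyme control.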
TrxR1 substrate – is turned over as a substrate by rat TrxR1. O89049. purified TrxR1 substrate turnover, NADPH consumption readout. Potency, µM (top dose mostly 114 µM). 0.01% of 390,000 active; also: nearly all actives have a fitted effect of over 50% in size
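Rat TrxR1, dispensed at 90 nM, was prereduced with 400 uM NADPH (final) for 5 min at ~22 deg C, then incubated with compound 15 min before 400 uM selenite. A first-read NADPH fluorescence drop versus no-compound background flagged substrates.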
VDR inh – blocks the human vitamin D receptor; 0.93% of 400,000 active; P11473; VDR-SRC2-3 peptide fluorescence polarization, 2 h; Potency, µM, most hits filed as inhibitors
Target sequence (P11473 whole entry, looked up): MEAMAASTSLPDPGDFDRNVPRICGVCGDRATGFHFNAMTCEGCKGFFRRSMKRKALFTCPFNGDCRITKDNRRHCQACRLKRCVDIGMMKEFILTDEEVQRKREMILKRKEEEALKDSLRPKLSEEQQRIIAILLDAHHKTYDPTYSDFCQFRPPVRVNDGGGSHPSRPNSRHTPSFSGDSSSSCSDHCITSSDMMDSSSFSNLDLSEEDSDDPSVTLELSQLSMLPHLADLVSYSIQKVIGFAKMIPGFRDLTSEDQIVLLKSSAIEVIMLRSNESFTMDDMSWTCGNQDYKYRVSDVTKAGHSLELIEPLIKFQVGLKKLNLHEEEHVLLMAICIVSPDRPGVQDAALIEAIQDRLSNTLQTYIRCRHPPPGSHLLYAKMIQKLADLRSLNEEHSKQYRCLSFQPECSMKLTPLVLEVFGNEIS
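Inhibition of the VDR/SRC2-3 peptide interaction is quantified by fluorescence polarization. Compounds (23 nl, pintool) incubate with the reagents for 2 hours at ambient room temperature.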
Sfp PPTase inh – blocks B. subtilis Sfp PPTase activity | Potency, µM, usual class: inhibitors | Biochemical Sfp PPTase activity, qHTS | 3.5% of 310,000 active;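 also: the enzyme is Sfp with the accession as filed and its product quenches rhodamine fluorescence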
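After 15 min at room temperature with compound, 15 nM Sfp received 5 uM rhodamine-CoA plus 12.5 uM BHQ-2-ybbR (50 mM Hepes pH 7.6, 10 mM MgCl2). Rate came from the fluorescence difference over 30 min, ex 525/em 598 nm.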
rTrxR1 inhibitor – rat TrxR1 inhibition; O89049; recombinant rTrxR1, NADPH fluorescence consumption, selenite substrate; Potency, µM (highest dose often 114 µM), actives largely listed as inhibitors; 1% of 390,000 active; also: nearly all actives have a fitted effect of over 65% in size
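Rat TrxR1 (90 nM in the dispensed reagent) was pre-reduced with 400 uM NADPH for 5 min at room temperature, then incubated with compound for 15 min. After 400 uM selenite was added, NADPH fluorescence (Ex 340/Em 450 nm) was followed for 8 min.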
Each line names hits and unclear results; the compound was inactive in the other large screens; ! = repeats disagree. Calls follow the shape of the dose curve; as a rule, active = well fitted curve in the direction sought with a large enough effect; inconclusive = small, poorly fitted or top-dose-only effect, or another doubt; inactive = no such curve, though single readings can be large; an effect the other way counts as inactive or inconclusive.

COCCCn1c(SCC(=O)NC2CCCC2)nnc1-c1ccncc1	VDR inh inconclusive
COC(=O)[C@H]1C[C@@]2(O)CN(S(=O)(=O)c3ccc(C)cc3)C[C@@]2(OC(=O)NCc2ccco2)C[C@H]1C(=O)OC	none (no result: TrxR1 substrate, VDR inh, Sfp PPTase inh, rTrxR1 inhibitor)
COc1ccc(C(=O)Nc2c(O)ccc3ccccc23)cc1OC	PLK1 PBD block inconclusive (no result: Sfp PPTase inh)
CN(C)S(=O)(=O)c1cccc(-c2nnc(SCc3cc(Cl)cc4c3OCOC4)n2N)c1	PLK1 PBD block 9.47µM, VDR inh inconclusive, Sfp PPTase inh 31.6µM
COC(=O)c1c(NC(=O)CCC(=O)O)sc2c1CCCCC2	PLK1 PBD block inconclusive
O=C(O)COc1ccccc1/C=N/NC(=O)c1ccncc1	Sfp PPTase inh 50µM (no result: PLK1 PBD block, IDH1 R132H inh, TrxR1 substrate, rTrxR1 inhibitor)
O=C(c1ccc(-c2ccc(Cl)cc2)o1)N1CCN(S(=O)(=O)c2cccs2)CC1	none (no result: Sfp PPTase inh)
Nc1ccc(C(=O)N/N=C/c2cn(Cc3ccc(F)cc3)c3ccccc23)cc1	none
C=C1C(=O)C=C2CN(C(=O)c3ccccc3)[C@@](Cc3ccc(F)cc3)(C(=O)OC)[C@@H]12	PLK1 PBD block 17µM, VDR inh inconclusive, Sfp PPTase inh 10µM, rTrxR1 inhibitor 8.9µM
O=C(N/N=C/c1cccn1-c1ccc([N+](=O)[O-])cc1)C(O)c1ccccc1 (configuration not stated)	Sfp PPTase inh 18µM
CC(=O)[C@@H]1[C@@H]2C(=O)N(Cc3ccccc3)C(=O)[C@@H]2C2c3ccccc3C=CN21 (some centres not stated)	PLK1 PBD block 19µM, rTrxR1 inhibitor inconclusive
Cc1cc([N+](=O)[O-])ccc1NC(=S)NC1CCCC1	rTrxR1 inhibitor inconclusive
COc1ccc(N2CCN(C(=O)CCS(=O)(=O)c3ccc4c(c3)NC(=O)CO4)CC2)cc1	PLK1 PBD block 24µM
CCOC(=O)[C@]12CCC=C1N(Cc1ccco1)C(=O)[C@H](CC(=O)NCC1CCCCC1)C2	none (no result: IDH1 R132H inh, TrxR1 substrate, VDR inh, Sfp PPTase inh, rTrxR1 inhibitor)
CC(C)[C@H](NC(=O)c1ccccc1)C(=O)OCC(=O)c1ccc2c(c1)NC(=O)CO2	PLK1 PBD block 11µM
CSc1ccc(C2N=C(c3ccccc3)NO2)cc1 (configuration not stated)	rTrxR1 inhibitor inconclusive
COc1cccc(C2NC(CCSC)(C(=O)O)C3C(=O)N(C(C)C)C(=O)C23)c1O (configuration not stated)	Sfp PPTase inh inconclusive
Oc1ccc2oc3c(c2c1C=NCc1ccncc1)CCCC3	PLK1 PBD block inconclusive, Sfp PPTase inh 50µM
CCN1CCN(Cc2ccc(NC(=O)c3ccc(C)c(NC(=O)c4nccnc4N)c3)cc2C(F)(F)F)CC1	Sfp PPTase inh 89.1µM
Cc1ccc(NC(=O)N2CCc3ccccc3C2)c(C)c1	none
Cc1oc2ccc(O)c(CN(C)Cc3ccccc3)c2c1C(=O)Nc1ccccc1	none (no result: PLK1 PBD block, Sfp PPTase inh)
CC1=C(C#N)C(=O)NC(=O)/C1=C\c1ccc(-c2ccc(C)cc2[N+](=O)[O-])o1	PLK1 PBD block 8.4µM, VDR inh inconclusive, Sfp PPTase inh 50µM, rTrxR1 inhibitor 16µM
CC(C)(C)c1cc(CNC2CS(=O)(=O)C[C@@H]2O)cc(C(C)(C)C)c1O (some centres not stated)	PLK1 PBD block inconclusive, VDR inh 50µM, rTrxR1 inhibitor inconclusive
CCCC(=O)N1CCN(c2nc3c(OC)ccc(Cl)c3s2)CC1	PLK1 PBD block 26.7µM
O=C(Nc1cccc(-c2nc3ncccc3o2)c1)c1ccc(-c2cccc(Cl)c2Cl)o1	VDR inh inconclusive, rTrxR1 inhibitor inconclusive (no result: PLK1 PBD block, Sfp PPTase inh)
Cc1cc(C(=O)Nc2cccc(/C=C/C(=O)O)c2)c(C)o1	none
CCOCCCn1c(C)nc2c[n+](CC(=O)c3ccc4ccccc4c3)cc(Br)c21	none
Cc1cccc(N2CCN(S(=O)(=O)c3ccc4c(c3)NC(=O)CO4)CC2)c1C	PLK1 PBD block 27µM
O=C(CCSc1nc(-c2ccc3c(c2)OCO3)cc(C(F)(F)F)n1)NCc1ccccc1	none
CC(C)c1ccc(/C=C2\CC/C(=C\C=N\N(C)C)C2=O)cc1	Sfp PPTase inh 79.4µM
CCc1nn(CC(=O)NCCc2ccc(OC)cc2OC)c(=O)c2cc3c(OC)cccc3n12	none (no result: PLK1 PBD block, Sfp PPTase inh)
O=C1CSC(c2ccncc2)N1Cc1ccco1 (configuration not stated)	Sfp PPTase inh 56µM, rTrxR1 inhibitor inconclusive
C[C@@H]1CN([C@H](C)CO)C(=O)c2cc(NC(=O)c3ccncc3)ccc2O[C@@H]1CN(C)C(=O)Nc1ccccc1	rTrxR1 inhibitor 71µM (no result: Sfp PPTase inh)
Cc1nc([N+](=O)[O-])c(Br)n1CC(=O)c1ccc(Br)cc1	PLK1 PBD block inconclusive, VDR inh inconclusive, rTrxR1 inhibitor 11.2µM
CSc1ncccc1C(=O)OCC(=O)NCCCc1ccccc1	none (no result: Sfp PPTase inh)
CCC(C(=O)NC1CCCCCC1)n1nc(C)c2c(C)n(-c3ccccc3)nc2c1=O (configuration not stated)	PLK1 PBD block 29.9µM
O=c1c(-c2ccc(Br)cc2)[n+]([O-])c2ccccc2n1OCc1ccccc1	none
COc1cc(/C=N/NC(=O)c2cc(-c3ccco3)nc3ccccc23)cc(OC)c1O	rTrxR1 inhibitor 13µM
CN(C)CC(=O)c1ccc(-c2ccccc2)cc1	VDR inh inconclusive, Sfp PPTase inh inconclusive
Cc1cc(=O)[nH]c(N/N=C2/CCCC/C2=C\c2ccccc2)n1	PLK1 PBD block inconclusive, rTrxR1 inhibitor 40µM
C=C1C(=O)O[C@@H]2[C@H]3O[C@]3(C)CCC=C(C)CC[C@@H]12	VDR inh 35µM!, rTrxR1 inhibitor 17µM! (no result: PLK1 PBD block, IDH1 R132H inh)
CCN(Cc1ccccc1)S(=O)(=O)c1c(C)[nH]c(C)c1C(=O)N1CCCC1	none
O=C(CSc1nc2ccccc2o1)c1cc2ccccc2oc1=O	PLK1 PBD block inconclusive
Cc1cc(/C=C2\SC(N)=NC2=O)c(C)n1-c1ccccc1	Sfp PPTase inh 50µM
O=C(CSc1nnc(-c2cnccn2)n1Cc1ccco1)c1ccc(Cl)cc1	VDR inh inconclusive, rTrxR1 inhibitor 12.6µM
Cc1ccc(Nc2cc(C)c(O)c(C)c2)cc1	PLK1 PBD block 27µM, VDR inh 25µM, Sfp PPTase inh inconclusive
Cc1ccc(S(=O)(=O)N2CCCc3cc(NC(=O)c4ccc(F)c(F)c4)ccc32)cc1	none (no result: PLK1 PBD block, Sfp PPTase inh)
O=C(O)c1ccccc1NC(=S)NC(=O)c1sc2ccccc2c1Cl	PLK1 PBD block 12µM, VDR inh inconclusive, Sfp PPTase inh 45µM
O=C(CC(NS(=O)(=O)c1ccc(Cl)cc1)c1ccco1)NCc1ccco1 (configuration not stated)	PLK1 PBD block 29.9µM
Cc1cccc(N2CCN(C(=O)NCc3ccc(F)cc3)CC2)c1C	PLK1 PBD block 30µM, VDR inh inconclusive
COc1c(O)cc2c(-c3ccccc3)cc(=O)oc2c1OC	none (no result: PLK1 PBD block, IDH1 R132H inh, TrxR1 substrate, rTrxR1 inhibitor)
CN1CCN(C(=O)c2ccc3c(c2)N(Cc2cccc(Cl)c2)C(=O)c2ccccc2S3(=O)=O)CC1	PLK1 PBD block 26.7µM
Cc1ncc(C[n+]2ccc(C)c(C)c2)c(N)n1	none (no result: Sfp PPTase inh)
Cn1nc(-c2ccc(Cl)cc2)c2cc(C(=O)NC3CC3)sc21	PLK1 PBD block 30µM, VDR inh inconclusive
Brc1ccc(C2=CC(c3cccs3)n3ncnc3N2)cc1 (configuration not stated)	PLK1 PBD block inconclusive, Sfp PPTase inh 79µM
